# HT1080-NT tox: kills 2HG-producing HT-1080-NT fibrosarcoma cells; HT-1080-NT fibrosarcoma viability, CellTiter-Glo ATP luminescence, 48 h; Potency, µM (highest dose often 46.1 µM), most hits filed as cytotoxic; 1.6% of 360,000 active;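 note: NT is the 2HG producing partner of a matched IDH1 knockdown line; nearly all actives have a fitted effect of over 55% in size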
#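 A 48-hour cytotoxicity screen used HT-1080-NT cells plated 2 hours before compound delivery. ATP-based CellTiter-Glo luminescence measured viability, normalized to DMSO and no-cell controls.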
# SW480 rerep: DNA re-replication induction in SW480 cells; Potency, µM (series often up to 46.1 µM), actives largely listed as activators; AID 624297; SW480 DNA re-replication, Hoechst DNA content imaging, 48 h; 1.8% of 340,000 active; note: nearly all actives have a fitted effect of over 55% in size
#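 250 cells/well; 23 nL cpd via pin tool; 48 hr, 37 C, 5% CO2; Hoechst 40 min; imager read of total nuclear intensity, ex 405/em 500-530 nm.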
# HT1080 IDH1KD tx: kills HT-1080 cells with IDH1 knockdown | HT-1080 IDH1 knockdown viability, ATP luminescence, 48 h | Potency, µM (highest dose often 46.1 µM), most hits filed as cytotoxic | 2% of 360,000 active | AID 686971
#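 Viability of IDH1-knockdown HT-1080 fibrosarcoma cells was assessed by CellTiter-Glo after 48 h at 37 °C with titrated compound; concentration-effect curves were classified by fit quality and response size.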
# KB-V1 MDR tox: KB-V1 MDR subline cytotoxicity; AID 1347076; 3.4% of 400,000 active; Potency, µM (titrated, usually from 46.1 µM), hits mostly cytotoxic; KB-V1 MDR cells viability, CellTiter-Glo, 72 h; note: nearly all actives have a fitted effect of over 60% in size
#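 qHTS viability screen in drug-selected KB-V1 MDR cells: 72 h compound treatment at 37 degrees C, ATP luminescence end point.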
# MCF10A rereplic: DNA re-replication induction in MCF 10a cells; Potency, µM (highest dose often 46.1 µM), most hits filed as activators; 2.9% of 350,000 active; MCF 10A DNA re-replication, Hoechst nuclear intensity, 48 h; AID 624296; note: nearly all actives have a fitted effect of over 50% in size
# KB-3-1 cytotox: KB-3-1 parental cell cytotoxicity. KB-3-1 viability, CellTiter-Glo ATP luminescence, 72 h. Potency, µM (titrated, usually from 46.1 µM), usual class: cytotoxic. AID 1347075. 1.4% of 400,000 active; note: nearly all actives have a fitted effect of over 60% in size
#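 72 h, 37 °C compound treatment of KB-3-1 parental cells; CellTiter-Glo added, 10 min, luminescence read. Data corrected against DMSO-only plates and normalized before curve fitting.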
# Numbers stand for hits; . = inactive; ? = inconclusive; / = no result shown; [ ] = dose if it differs, or a comment. Shown are actives, neighbours in structure and some others; about 8% of the full set was active somewhere. Calls come from the whole dose curve; as a rule, active = well fitted curve in the direction sought with a large enough effect; inconclusive = small, poorly fitted or top-dose-only effect, or another doubt; inactive = no such curve, though single readings can be large; an effect the other way counts as inactive or inconclusive.
SMILES,HT1080-NT tox,SW480 rerep,HT1080 IDH1KD tx,KB-V1 MDR tox,MCF10A rereplic,KB-3-1 cytotox
CCOC(=O)N1CCc2c(sc(NCc3sccc3C)c2C(=O)Nc2ccccc2OCC)C1,/,/,/,.,/,.
CCCn1c(=N)c(C(=O)NC2CCCC2)cc2c(=O)n3cccc(C)c3nc21,.,6.51µM,.,?,2.91µM,.
O=C(CN1CCc2ccccc2C1)N1CCN(S(=O)(=O)c2ccccc2)CC1,.,.,.,?,.,.
CC(=O)C1=C(C)OC(N)=C(C#N)C1c1cc([N+](=O)[O-])ccc1Cl (stereo not drawn),16µM,3.3µM,?,.,?,.
O=C1NCc2c1c1c3ccccc3[nH]c1c1[nH]c3ccccc3c21,/,/,/,.,/,?
CC(C)(C)c1ccc(C(=O)CCCN2CCC(OC(c3ccccc3)c3ccccc3)CC2)cc1,/,.,/,/,12µM,/
CCOC(=O)c1sc2ncn(CC(=O)Nc3ccc(OC)c(Cl)c3)c(=O)c2c1C,/,/,/,.,/,.
O=C(c1[nH]nc2c1CCc1ccccc1-2)N1CCN(Cc2ccc3c(c2)OCO3)CC1,?,.,?,?,.,11.6µM
S=C(Nc1ccc2nsnc2c1)N1CCCCCC1,.,?,.,.,.,.
CCOc1cc2[nH]c(=O)n(CCC(=O)NCCc3ccc(OC)c(OC)c3)c(=O)c2cc1OCC,29µM,.,?,.,.,.
O=c1[nH]nc(-c2ccc(F)cc2)cc1Cc1ccc(F)cc1,.,.,.,.,.,.
Cc1ccc(-c2nc(NCCN3CCOCC3)c3ccccc3n2)cc1,?,.,?,.,.,.
COc1ccc(-c2csc(N(CC(C)C)C(=O)c3ccco3)n2)cc1,.,?,.,.,18.4µM,.
Cc1cccc(Cc2cnc(NC(=O)c3ccc(C)o3)s2)c1,.,.,?,.,2.6µM,?
COCCN(C(=O)c1ccco1)c1nc(-c2ccc(OC)cc2)cs1,.,/,.,?,/,.
Cc1nc(NCc2ccco2)c2c3c(sc2n1)CCC3,?,?,?,.,.,?
Cc1cc(C)nc(NC(=NCc2ccc3c(c2)OCO3)NC(=O)Nc2ccccc2)n1,.,.,?,.,?,.
O=C(c1cc(-c2ccc(Cl)c(Cl)c2)on1)N1CCCCC1,.,.,.,15µM,.,.
CC1(Oc2ccc3ccccc3c2)CCN(Cc2cccn2-c2nccs2)C1 (stereo not drawn),21µM,/,15µM,.,/,.
OC(CN1CCN(c2ccccn2)CC1)Cn1c2ccc(Cl)cc2c2cc(Cl)ccc21 (stereo not drawn),?,?,16.4µM,?,20.6µM,?
CCOC(=O)c1c(NC(=O)/C=C/C(=O)O)sc(C)c1-c1ccc(C(C)(C)C)cc1,8.2µM,18µM,5.8µM,?,?,.
Cn1c(SCC(=O)N2CCN(Cc3ccccc3)CC2)nnc1-c1ccncc1,.,.,.,.,.,.
Cn1c(N)c(C(=O)N/N=C/c2ccccc2)sc1=S,.,?,.,.,23µM,.
COc1ccc(OC)c(C2NC(=O)NC(C)=C2C(=O)Nc2cc(C)cc(C)c2)c1 (stereo not drawn),/,/,/,?,/,.
Nc1cc(=O)[nH]c(SCCSc2ccccc2F)n1,.,.,.,?,.,?
SMILES,HT1080-NT tox,SW480 rerep,HT1080 IDH1KD tx,KB-V1 MDR tox,MCF10A rereplic,KB-3-1 cytotox
COc1ccc(CCC(=O)N2CCN(S(=O)(=O)c3ccc4ccccc4c3)CC2)cc1,.,.,.,.,.,.
CCOCCCNC(=O)CN1C(=O)/C(=C/c2ccccc2)Sc2ccccc21,.,.,.,15µM,.,.
CCOc1ccc(-c2cc(C(=O)Nc3ccc4c(c3)OCCO4)c3ccccc3n2)cc1,?,.,?,?,.,18µM
CCc1ccc(-c2nc(CSCC(=O)N3CCN(c4ccccn4)CC3)c(C)o2)cc1,.,.,?,18.4µM,.[0.0737 µM],?
COc1ccc(-c2cnc3c(c2)CCC3(C#N)C#N)cc1,.,3.3µM,.,.,4.1µM,.
Cc1ccc(-n2c(Cc3cccn3C)nnc2SCC(=O)Nc2ccc3c(c2)OCO3)cc1,.,?,?,3.7µM,.,.
CC1(C)SC(=S)N(/N=C/c2cccnc2)C1N(O)C(=O)NC1CCCCC1 (stereo not drawn),.,.,.,.,.,.
COCCNC(=O)c1sc2nc(-c3ccccc3)cn2c1C,.,.,.,13µM,.,.
CC(C)(C)NC(=O)C(c1ccccc1)n1c(-c2ccc(-c3ccccc3)cc2)nc2ccccc21 (stereo not drawn),.,/,.,?,/,.
Cc1ccc(NC(=O)COC(=O)c2ccc(CN3CCCC3=O)cc2)cc1C,.,.,.,.,.,.
Cc1cc(NC(=O)Cn2cnc3sc(C)c(-c4ccccc4)c3c2=O)no1,.,.,.,20.6µM,?,.
COc1ccc(S(=O)(=O)N2CCCCCC2)cc1N,.,.,.,.,.,.
CCC1CCCCN1C(=O)CSc1n[nH]c(-c2ccccc2)n1 (stereo not drawn),/,/,/,.,/,.
Cc1cccc(CNC(=O)c2ccc3nc(-c4ccccc4)c(-c4ccccc4)nc3c2)c1,/,/,/,.,/,.
O=C(/C=C/c1ccccc1O)c1ccccc1,.,?,.,.,?,.
CCCCNC(=S)N(C)/N=C/c1c(C)[nH]c2ccccc12,.,.,.,?,?,.
CCN1c2ccccc2NC2N=C(OC)C(c3ccccc3)C21 (stereo not drawn),11µM,16µM,8.9µM,?,?,.
CC1=C(C(=O)NCc2ccccc2Cl)C2(CCCCCC2)OC1=O,/,/,/,.,/,.
N#CC1CN(C(c2ccccc2)c2ccccc2)C1,.,.,.,.,.,.
CCCCCCSc1ccc(-c2nc3ccc(C)cn3c2NCCCC)cc1OC,21µM,/,?,21µM,/,?
COc1cc(C(=O)Nc2ccc(-c3nnc(-c4ccco4)o3)cc2)cc(OC)c1OC,.,.,.,?,?,.
COC(=O)c1cccnc1-n1c(=O)c2cccnc2n(Cc2cccc([N+](=O)[O-])c2)c1=O,.,.,.,.,.,.
CC(NC(=O)Cc1ccccc1)c1cc2c(cc1Br)OCCCO2 (stereo not drawn),.,.,.,.,.,?
CCOC(=O)c1nn(C)c2[nH]c(=O)n(C)c(=O)c12,.,.,.,.,.,.
COc1ccccc1NC(=O)COC(=O)c1ccccc1OCC(=O)Nc1ccc(SC(F)F)cc1,.,.,?,13µM,.,.
O=C(CCN1C(=O)C2C3C=CC(C3)C2C1=O)N1CCN(c2ccccn2)CC1 (stereo not drawn),.[9.24 µM],.,.,.,.,.
